This passage reports growth results from PubChem BioAssay (NCI).

About 83,000 compounds went through this panel and 20% of them were active in at least one assay; those are over-represented in the sample as a whole.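 The endpoint reported here, percent growth, reads 100 for growth as untreated, 0 for no net growth and -100 for all cells dead.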 The source made the active and inactive calls.

In this experiment the test system is COLO 205 colon. The experiment is described as follows: NCI-60 one-dose screen, 48 h (100 = growth as untreated, 0 = no growth, -100 = all killed). Particulars: 10 µM unless noted. As to the method:
Cells are grown in 96 well plates and exposed to the test compound for 48 hours. Compounds are tested at a single concentration, which is 10^-5 M for most compounds. The reported endpoint is percent growth (GI% or GIPRCNT), where numbers from 0 - 100% represent growth inhibition, and numbers from -100% - 0 represent cell death. For example, a value of 40 represents 60% growth inhibition. A value of 0 means no net growth occurred over the course of the experiment. A value of -40 indicates 40% of cells at the beginning of the experiment died by the end of the experiment. A value of -100 means all cells are dead at the end of the experiment.
NCI-60 Human Tumor Cell Lines Screen was performed using the standard one-dose NCI protocol, which is described in more detail at https://dtp.cancer.gov/discovery_development/nci-60/default.htm.
Compounds with GIPRCNT values below 10 were considered active. Activity score was based on GIPRCNT using the following formula: […]
Score is 0 for GIPRCNT values of 100 or above, 50 for GIPRCNT values of 0, and 100 for GIPRCNT values of -100.
As to `CCCCNC1=C(OCC)C(=O)c2ccccc2C1=O`, the growth was 116% (inactive).
The result for `Cc1c2ccccc2nc2c1ccc1cccnc12` reads 50.8% (inactive); that for `C[C@@H]1O[C@@H](O[C@@H]2C[C@H](c3ccc4c(c3O)C(=O)C3=C(C4=O)[C@@]4(O)C(=O)C[C@](C)(O)C[C@@]4(O)C=C3)O[C@H](C)[C@H]2O)C[C@H](O)[C@@H]1O`, 96.9% (inactive).
As for `CCn1cc(C(=O)NN=C2CCCCCC2)c(=O)c2ccc(C)nc21`, the growth was 97.8% (inactive).
In the case of `CC1(C)CCC(S(=O)(=O)c2ccc3c(c2)/C(=N\O)c2cc(S(=O)(=O)N4CCN(c5ccc(F)cc5O)CC4)ccc2-3)CC1` it was -88.8% (active); in that of `CO[C@H](C(=O)[C@@H](O)[C@@H](C)O)[C@@H]1Cc2cc3cc(O[C@H]4C[C@@H](O[C@H]5C[C@@H](O)[C@H](O)C(C)O5)[C@H](O)C(C)O4)c(C)c(O)c3c(O)c2C(=O)[C@H]1O[C@H]1C[C@@H](O[C@H]2C[C@@H](O[C@H]3C[C@@H](OC)[C@H](O)C(C)O3)[C@@H](O)C(C)O2)C(O)(O)C(C)O1` (stereo not given in full), -80% (active).
The result for `C#CCOc1ccc2ncnc(Nc3cccc(NC(=O)CCl)c3)c2c1` reads 96.7% (inactive); that for `O=C1Nc2ccc(F)cc2/C1=N/c1nnc(Sc2ccccc2)s1`, 119% (inactive).
Turning to `CC1=C(C(=O)n2c3ccccc3c3ccccc32)C(c2cccc([N+](=O)[O-])c2)C(C(=O)n2c3ccccc3c3ccccc32)=C(C)N1`, the growth was 108% (inactive).
In the case of `Cc1c(N2CN3C[C@H](C)N4CN(c5c(C)n(C)n(-c6ccccc6)c5=O)CN5C[C@@H](C)N(C2)C3C54)c(=O)n(-c2ccccc2)n1C` (stereo not given in full) it was 109% (inactive); in that of `C=CCn1c(SCC(=O)Nc2ccc(C(=O)/C=C/c3ccc(OC)cc3)cc2)nnc1-c1ccccc1`, 101% (inactive); in that of `CN(CCC#N)c1ccc(/C=C2\NC(=O)NC2=O)cc1`, 95.8% (inactive).
Take `CNC(=O)c1c(NC(=O)c2ccc(C(C)(C)C)cc2)sc2c(CN(C)C)c(O)ccc12`: the growth is -68.5% (active).
For `CCNc1nc(-c2ccc(F)cc2)c(C#N)c(=O)n1C`, the growth was 62.8% (inactive).
The result for `C=CC(=O)N1CCN(c2ccc3cccc(NC(=O)c4cnc(C)cn4)c3n2)CC1` reads 59.3% (inactive); that for `CN1CCN(c2ccc3c(c2)nc(NNC(=O)c2cnccn2)c2cccn23)CC1`, 3.54% (active); that for `COc1ccc(C(O)c2cc3c(N)c(C(=O)Nc4cccc(Cl)c4)sc3nc2C)cc1` (stereo not given), 3.71% (active).
The result for `COc1cc(Nc2ncccc2NC(=O)c2cn(Cc3cccc(Oc4ccccc4)c3)nn2)cc(OC)c1` reads 86.5% (inactive); that for `C[N+](C)(C/C=C/c1ccccc1)Cc1ccccc1`, 104% (inactive).
Consider `Cn1cc(-c2nonc2-c2c[nH]c3ccccc23)c2ccccc21`, for which the growth is -22.7% (active).
The result for `CCCCn1sc(=O)n(Cc2ccc(CNC(=O)OCc3ccc4c(Br)cc(Br)c(O)c4n3)cc2)c1=O` reads 114% (inactive); that for `CC[C@H](C)[C@H](NC(=O)[C@H](CCCNC(=N)N)NC(=O)[C@H](Cc1c[nH]c2ccccc12)NC(=O)[C@@H](NC(=O)[C@H](CCCCN)NC(=O)[C@H](CCCCN)NC(=O)[C@@H](NC(=O)[C@@H](NC(=O)[C@@H](NC(=O)[C@H](CCCCN)NC(=O)[C@H](Cc1ccccc1)NC(=O)[C@H](CCCCN)NC(=O)[C@H](CCCCN)NC(=O)[C@H](Cc1ccccc1)NC(=O)[C@@H](NC(=O)[C@@H](N)CCCCN)[C@@H](C)CC)[C@@H](C)O)[C@@H](C)CC)[C@@H](C)CC)C(C)C)C(=O)N[C@@H](Cc1ccccc1)C(=O)NCC(=O)N[C@@H](CCCNC(=N)N)C(=O)N[C@@H](Cc1ccccc1)C(N)=O`, -55.3% (active).
In the case of `C=CC(C)(O)CC/C=C(\CO)C(=O)OC1C(C)OC(O[C@](C)(C=C)CC/C=C(\CO)C(=O)O[C@H]2C[C@@]3(C(=O)OC4OC(CO)C(O)C(O)C4OC4OC(C)C(OC5OC(CO)C(O)C5O)C(OC5OC(CO)C(O)C(O)C5O)C4O)C(CC2(C)C)C2=CCC4[C@@]5(C)CC[C@H](OC6OC(COC7OC(C)C(O)C(O)C7OC7OCC(O)C(O)C7O)C(O)C(O)C6NC(C)=O)C(C)(C)C5CC[C@@]4(C)[C@]2(C)C[C@H]3O)C(O)C1O` (stereo not given in full), the growth is -69.3% (active).
As for `CCCCCCC(=O)Nc1ncc(Cc2ccc(C)cc2)s1`, the growth is 16.5% (inactive).
In the case of `Cc1ccc(S(=O)(=O)n2cc(C3C(Cl)C(=O)N3c3ccc(N4CCOCC4=O)cc3)c3ccccc32)cc1` (stereo not given), the growth is 108% (inactive).
On to `Cc1ccc(Nc2nc(-c3ccc(F)cc3)c(C#N)c(=O)n2C)cc1`, for which the growth was 66.8% (inactive).
With `Cc1cc(F)ccc1S(=O)(=O)Nc1cc(-c2c(O)ccc3ccccc23)c(O)c2ccccc12`, the growth was 14.3% (inactive).
As for `C=CCN=C(N)SCCCCCCSC(N)=NCC=C`, the growth is 86.4% (inactive).
Turning to `COc1cccc(/C=C2\COc3ccc(O)cc3C2=O)c1`, the growth was 97.9% (inactive).
`FC(F)(F)c1[nH]ncc1-c1nc2c(N3CCCCC3)cc3[nH]ncc3c2c2c1CCCC2`: the growth is -33.7% (active).
As to `CCCCCCCC/C=C\CCCCCCCCOc1ccc(CC(=O)NCC[N+](C)(C)C)cc1`, the growth is -69.1% (active).
Turning to `COc1cc(C#Cc2ccc(=O)oc2C#Cc2ccccc2)cc(OC)c1OC`, the growth was 23.6% (inactive).
In the case of `C#CCn1cnc2c(Nc3cccc(NC(=O)CCl)c3)ncnc21` it was 18.6% (inactive); in that of `CC1(C)C2CC=C(/C=N/NC(=O)C3CCC(=O)N3)C1C2` (stereo not given), 114% (inactive); in that of `CN1C(=O)N(C)C2C1NC(=S)N2/N=C/C=C/c1ccccc1[N+](=O)[O-]` (stereo not given), 14.3% (inactive).
On to `O=C(Nc1nc(C(=O)N2CCN(C(c3ccccc3)c3ccccc3)CC2)cs1)c1ccc(NC2CCCCC2)c([N+](=O)[O-])c1`, for which the growth is 103% (inactive).
On to `CS(=O)(=O)Cc1cnc(C2OCCO2)s1`, for which the growth was 116% (inactive).
Regarding `COCCCOc1cc(C[C@@H](C[C@H](N)[C@@H](O)C[C@H](C(=O)NCC(C)(C)C(N)=O)C(C)C)C(C)C)ccc1OC`, the growth is 112% (inactive).
Take `C[C@H]1[C@H](C)CC[C@]2(C(=O)O)CC[C@]3(C)C(=CC[C@@H]4[C@@]5(C)C[C@@H](Cc6cn([C@@H]7O[C@H](CO)[C@@H](O)[C@H](O)[C@H]7O)nn6)[C@H](O)C(C)(C)[C@@H]5CC[C@]43C)[C@H]12`: the growth is 105% (inactive).
In the case of `Cn1ccnc1C(=O)/C=C/c1ccc(C(=O)Nc2ccc(F)cc2)cc1` it was 25.8% (inactive).
